Structures are written as SMILES. Several values for one entry are separate records, joined by “and”; a condition that tells them apart may be missing. Identical values can stand only once. Inconclusive results are not listed. Activity calls are given as the source filed them. Calls follow the shape of the dose curve; as a rule, active = well fitted inhibition curve with a large enough effect; inconclusive = small, poorly fitted or top-dose-only effect; inactive = no such curve, though single readings can be large or run the other way.

40 compounds from PubChem BioAssay AID540352 (National Center for Advancing Translational Sciences (NCATS), 2011) can be followed below.

This assay can be described thus: qHTS for Inhibitos of Bacillus subtilis Sfp phosphopantetheinyl transferase (PPTase): Chemistry Optimization Followup in B. Subtilis 168. Conditions: B. subtilis 168 growth, BacTiter-Glo luminescence, 5 h; series mostly up to 114 µM. The text has this: Phosphopantetheinyl transfer is a process essential to cellular viability and maintenance. Cell-permeable and stable compounds acting as PPTase inhibitors are anticipated to be antimicrobial agents in organisms with complimenting genotypes. […] This experiment evaluated a series of test compounds for antimicrobial activity with B. subtilis 168 (genotype: acpS+ and sfp-), a strain that contains a frameshift mutation in the sfp locus and thus requires a functional AcpS gene product for viability. [Mootz HD, 2001] This strain is expected to be sensitized to cell-permeable AcpS inhibitors, and insensitive to Sfp inhibitors. NIH Chemical Genomics Center [NCGC] NIH Molecular Libraries Probe Centers Network [MLPCN] MLPCN Grant: MH083266-01 Assay Submitter (PI): Michael Burkart, University of California, San Diego
Innoculum preparation. Bacillus subtilis 168 is maintained on lysogeny broth (LB) solidified by the addition of 1.5% w/v agar. Single colonies were used to LB medium (2 mL) and shaken overnight at 30 masculineC. In the morning, this culture (100 ul) was used to seed a fresh LB medium (10 mL) and was shaken at 30 masculineC until the culture OD600 reached 0.5. This culture was diluted 1:100 in fresh LB medium to provide the inoculum below. Bacterial susceptibility. LB medium (2 uL) is dispensed into wells of a sterile white 1536-well plate. Test compounds (23 nL) prepared as serial dilutions in DMSO are added to the plate by pintool transfer. Innoculum (2 uL) is added, the plates are covered with a vented Kalypsys assay lid and incubated at 30 masculineC. After 5 h, Bac-Titer Glo (4 uL; Promega Corp, Madison, WI) is added to the plates. They are incubated 10 minutes at room temperature and then the luminescence detected in a ViewLux multimodal plate reader.
Regarding `S=C(Nc1cc(Cl)ccn1)N1CCN(c2ccc(Cl)cc2Cl)CC1`, the Potency is 9.37 µM (active).

With `Cc1cncc(NC(=S)N2CCN(c3cccc(C(F)(F)F)c3)CC2)c1`, the Potency result was “inactive”. As to `Cc1cc(C)nc(NC(=S)N2CCN(Cc3cccc4ccccc34)CC2)c1`, the Potency is 37.3 µM (active). For `Cc1ccnc(NC(=S)N2CCN(c3ccc(N)cc3)CC2)c1`, the Potency result was “inactive”.

As to `FC(F)(F)c1cccc(N2CCN(C(=S)Nc3cc(C(F)(F)F)ccn3)CC2)c1`, the Potency was 13.2 µM (active). `Cc1cc(C)nc(NC(=S)N2CCN(c3ccc([N+](=O)[O-])cc3Cl)CC2)c1`: the Potency was 9.37 µM (active).

Consider `Cc1ccnc(NC(=S)NC2CCN(c3cccc(C(F)(F)F)c3)CC2)c1`, for which the Potency is 46.9 µM (active).

On to `Cc1cc(C)nc(NC(=S)N2CCN(c3ccc4cn(C)nc4c3)CC2)c1`, for which the Potency entry is “inactive”. `Cc1cc(C)nc(NC(=S)N2CCN(c3cncs3)CC2)c1`: the Potency was 46.9 µM (active).

In the case of `Cc1cc(C)nc(NC(=S)N2CCN(c3cc(F)cc(F)c3)CC2)c1`, the Potency was 37.3 µM (active). For the compound `Cc1cc(C)nc(NC(=C(C#N)C#N)N2CCN(c3cccc(C(F)(F)F)c3)CC2)c1`, the Potency is 37.3 µM (active). Turning to `Cc1ccnc(NC(=S)Nc2cccc(C(F)(F)F)c2)c1`, the Potency was 16.7 µM (active). In the case of `FC(F)(F)c1cccc(N2CCN(C(=S)Nc3nccc4ccccc34)CC2)c1`, the Potency is 2.35 µM (active). The figure for `FC(F)(F)c1cnc(N2CCN(C(=S)Nc3cc(Cl)ccn3)CC2)c(Cl)c1` is 14.8 µM (active); for `FC(F)(F)c1cccc(N2CCN(C(=S)Nc3ccncc3)CC2)c1` it is 41.8 µM (active); for `Cc1ccnc(NC(=S)N2CCCN(c3cccc(C(F)(F)F)c3)CC2)c1` it is 16.7 µM (active). With `COc1cccc(NC(=S)N2CCN(c3ccccc3C(F)(F)F)CC2)n1` the figure was 26.4 µM (active); with `S=C(Nc1cc(Cl)ccn1)N1CCN(c2ccc3ccccc3n2)CC1`, 33.2 µM (active). The figure for `Cc1cc(C)nc(NC(=S)N2CCN(c3ccc(Cl)c(Cl)c3Cl)CC2)c1` is 9.37 µM (active); for `Cc1cc(C)nc(NC(=S)N2CCN(c3ccc(Cl)cc3F)CC2)c1` it is 23.5 µM (active). For `Cc1cccc(NC(=S)N2CCN(c3cccc(C(F)(F)F)c3)CC2)c1`, the Potency result was “inactive”. Regarding `FC(F)(F)c1cccc(N2CCN(C(=S)Nc3ncnc4ccccc34)CC2)c1`, the Potency is 6.63 µM (active). With `Cc1cc(C)nc(NC(=S)N2CCN(Cc3c(F)cccc3Cl)CC2)c1` the entry was “inactive”; with `Cc1cc(C)nc(/N=C(\NC#N)N2CCN(c3cccc(C(F)(F)F)c3)CC2)c1`, 46.9 µM (active); with `Cc1ccnc(NC(=S)N2CCN(c3cccc(C(F)(F)F)c3)CC2)c1`, 41.8 µM (active) and 14.8 µM (active) and 16.7 µM (active). For the compound `COc1ccc(NC(=S)N2CCN(c3cccc(C(F)(F)F)c3)CC2)nc1`, the Potency result is “inactive”.

In the case of `Cc1ccnc(NC(=S)N2CC3CN(c4cccc(C(F)(F)F)c4)CC3C2)c1` (stereo not given), the Potency is 11.8 µM (active). `Cc1ccnc(NC(=S)N2CCN(c3cc(C(F)(F)F)cc(C(F)(F)F)c3)CC2)c1`: the Potency is 13.2 µM (active). With `FC(F)(F)c1ccc(N2CCN(C(=S)Nc3ccccn3)CC2)cc1` the figure was 21 µM (active). With `COc1ccnc(NC(=S)N2CCN(c3ccc(Cl)cc3Cl)CC2)c1` the figure was 13.2 µM (active); with `Cc1ccc(N2CCN(C(=S)Nc3cc(C)ccn3)CC2)cc1`, 59.1 µM (active); with `COc1cccc(NC(=S)N2CCN(c3ccc(Cl)c(Cl)c3)CC2)n1`, “inactive”. With `Cc1ccnc(NC(=S)N2CCC(Nc3cccc(C(F)(F)F)c3)CC2)c1` the figure was 37.3 µM (active); with `Cc1ccnc(NC(=S)N2CCc3ccccc3C2)c1`, 59.1 µM (active); with `Cc1ccnc(NC(=S)N[C@H]2CCN(c3cccc(C(F)(F)F)c3)C2)c1`, 52.7 µM (active). `Cc1cc(C)nc(NC(=S)N2CCN(c3ccc(Cl)cc3C(F)(F)F)CC2)c1`: the Potency was 9.37 µM (active). The figure for `Cc1ccnc(NC(=S)N2CCN(c3cc(F)cc(Cl)c3)CC2)c1` is 5.91 µM (active).

Turning to `Cc1cc(C)nc(NC(=S)N2CCN(c3ccc(Cl)cc3Cl)CC2)c1`, the Potency is 23.5 µM (active). Take `FC(F)(F)c1cccc(N2CCN(C(=S)Nc3ccccn3)CC2)c1`: the Potency is 46.9 µM (active).

As for `COc1ccnc(NC(=S)N2CCN(c3ncc(C(F)(F)F)cc3Cl)CC2)c1`, the Potency was 14.8 µM (active).
